In PubChem BioAssay AID686979 (National Center for Advancing Translational Sciences (NCATS), 2013):
In all, about 420,000 compounds went through this assay and about 50,000 (12%) were called active. Inconclusive results (about 26%) are left out. The entries come from a sample that favours actives as a whole. A call without a number means that no potency is given here. A number with no mark means an inactive call. Calls follow the shape of the dose curve; as a rule, active = well fitted inhibition curve with a large enough effect; inconclusive = small, poorly fitted or top-dose-only effect; inactive = flat fitted curve, though single readings scatter.
Potency is read from the fitted curve at half-maximal effect.

Experiment: qHTS for Inhibitors of human tyrosyl-DNA phosphodiesterase 1 (TDP1): qHTS in cells in presence of CPT; also: nearly all actives have a fitted effect of over 55% in size
Settings: chicken DT40 Tdp1-/-;hTDP1 cells + 20 nM CPT, ATP luminescence, 48 h; series mostly up to 46.2 µM
Method in brief: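 Chicken DT40 Tdp1-/- cells complemented with human TDP1, 400 cells/well, exposed to compounds plus 20 nM camptothecin for at least 48 h at 37 C; viability read as ATP content by CellTiter-Glo luminescence.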
In the case of `Cc1cc(C)cc(NC(=O)CCS(=O)(=O)c2cc3c4c(c2)CCN4C(=O)CC3)c1`, the Potency is reported as “inactive”. For `O=C1c2cccc3cccc(c23)C(=O)N1c1cccc(O)c1`, the Potency was “inactive”. In the case of `COc1ccc(N2CCN(C(=O)C3CCN(C(=O)c4ccccc4Cl)CC3)CC2)cc1`, the Potency is reported as “inactive”. In the case of `CCOc1ccc2nc(Nc3nc4ccc(NC(C)=O)cc4s3)sc2c1`, the Potency is reported as 18.4 µM (active). For `CC1CCCCN1S(=O)(=O)c1ccc(C(=O)Nc2nnc(-c3cccs3)o2)cc1` (stereo unspecified), the Potency was 6.51 µM (active). In the case of `CCc1ccc(C2C(C#N)=C(N)Oc3n[nH]c(CC(=O)OC)c32)cc1` (stereo unspecified), the Potency is reported as “inactive”. In the case of `Cc1cc(C)nc(SCC(=O)c2ccc(Cl)cc2)n1`, the Potency is reported as “inactive”. For `CC(C)N=C1CCCC1C(=S)SSC(=S)C1CCCC1=NC(C)C` (stereo unspecified), the Potency was 0.0366 µM (active). In the case of `O=C(CN1C(=O)CC(c2ccccc2)S(=O)(=O)c2ccccc21)NC1CCCC1` (stereo unspecified), the Potency is reported as “inactive”. For `Cc1cccc(C(C)C)c1NC(=O)COC(=O)C1CC(=O)N(Cc2ccccc2)C1` (stereo unspecified), the Potency was “inactive”. For `CC(CCc1ccccc1)NC(=O)c1cnc(Cl)c(Cl)c1` (stereo unspecified), the Potency was “inactive”. For `COC(=O)c1c(C(=O)OC)c2n(c1C)CCS2`, the Potency was “inactive”. With `Cn1cccc1/C=N/NC(=O)CNc1cccc2ccccc12` the Potency was “inactive”. With `CCOc1ccc(C(=O)N2CCN(CCc3ccccn3)CC2)cc1` the Potency was “inactive”. In the case of `O=C(Cc1coc2ccc3ccccc3c12)NCc1cccs1`, the Potency is reported as “inactive”. In the case of `Cc1c(NC(=S)NCc2ccc(F)cc2)cccc1[N+](=O)[O-]`, the Potency is reported as 20.6 µM (active). With `Cc1cc(C)n(-c2c(F)c(F)c(COC(=O)c3ccccc3)c(F)c2F)n1` the Potency was “inactive”. In the case of `Cc1cccc(OCCC(=O)Nc2ccccc2C(N)=O)c1`, the Potency is reported as 9.2 µM (active). For `O=C(CN1C(=O)NC2(CCCCCC2)C1=O)NCc1cccs1`, the Potency was “inactive”. For `O=C(NCCCN1CCOCC1)c1cc(-c2ccccc2F)no1`, the Potency was “inactive”. With `COCCNc1nc(-n2nc(C)cc2C)nc2sc3c(c12)CCCC3` the Potency was 3.66 µM (active). For `COc1cc(C(=O)OCc2cc(=O)n3ccsc3n2)ccc1OC(C)C`, the Potency was 23.1 µM (active). With `CCN(CC(=O)Nc1ccc(NC(C)=O)cc1)C(=O)C1CC(=O)N(c2ccc3c(c2)OCCO3)C1` (stereo unspecified) the Potency was “inactive”. For `Cc1cc(=O)oc2c3c(cc(OCC(=O)N[C@H](C(=O)O)c4ccccc4)c12)OC(C)(C)CC3`, the Potency was “inactive”. With `CCOC(=O)[C@@H]1[C@H]2COc3cc(OC)ccc3[C@@H]2N2C(=O)N(c3cccc(C)c3)C(=O)[C@@]12C` the Potency was “inactive”. In the case of `Cc1cc(C)c(C)c(S(=O)(=O)Nc2cccnc2)c1C`, the Potency is reported as “inactive”. For `COc1ccc(CNC(=O)[C@@H]2CC=C[C@@H]3CCN(C4CC4)C(=O)[C@@H]32)cc1`, the Potency was “inactive”. In the case of `COC(=O)c1ccc(NC(=O)CSc2nncn2-c2cccnc2)cc1`, the Potency is reported as “inactive”. With `Cc1ccc(S(=O)(=O)/N=C(\N)c2ccc(F)cc2)cc1` the Potency was “inactive”. In the case of `CCO[C@H]1OC(C(=O)N2CCOCC2)=C[C@@H](c2ccc3c(c2)OCO3)[C@@H]1CCCO`, the Potency is reported as “inactive”. For `O=c1[nH]c2cccnc2n1-c1ccc([N+](=O)[O-])cc1`, the Potency was “inactive”. For `CC1C(C)N(C(=O)CCl)c2ccccc2N1C(=O)CCl` (stereo unspecified), the Potency was 0.58 µM (active). In the case of `N#CC1=C(N)OC2=C(C(=O)CCC2)C1C1CC=CCC1` (stereo unspecified), the Potency is reported as “inactive”. In the case of `CCOc1cc(S(=O)(=O)NCc2ccc3c(c2)OCO3)ccc1F`, the Potency is reported as “inactive”. For `COc1ccc(OCCCCN2CCC(C)CC2)cc1`, the Potency was “inactive”. With `CCCCc1nn2c(=O)cc(COC(=O)c3ccccc3NC(=O)C(C)(C)C)nc2s1` the Potency was “inactive”. With `CSCC(=O)N1CCCC(C(=O)c2cc(F)ccc2F)C1` (stereo unspecified) the Potency was “inactive”. With `COc1cc(/C=C2\SC(=S)N(Nc3ncc(C(F)(F)F)cc3Cl)C2=O)cc(OC)c1OC` the Potency was “inactive”. In the case of `COc1ccc(NC(=O)Cn2c(-c3ccc(OC)cc3)cn(-c3ccc(C)cc3)c2=O)cc1`, the Potency is reported as “inactive”. For `S=C(NCCc1ccccc1)Nc1ccccc1`, the Potency was “inactive”. For `CCn1cc(C(=O)N2CCN(c3cc(Cl)ccc3C)CC2)c(=O)c2cc(S(=O)(=O)N3CCCC3)ccc21`, the Potency was 23.1 µM (active). In the case of `CC1Cc2cc(S(=O)(=O)CCC(=O)NCc3ccc(Cl)cc3)ccc2N1C(=O)C1CC1` (stereo unspecified), the Potency is reported as 3.66 µM (active). With `COc1cc2nc(Cl)nc(NC3CC3)c2cc1OC` the Potency was 14.1 µM (active). For `Cn1cc(/C=C/C(=O)N2CCCC(C(=O)c3ccc(C(F)(F)F)cc3)C2)cn1` (stereo unspecified), the Potency was “inactive”. For `Cc1ccn2c(=O)nc(SCC(=O)NCc3ccc4c(c3)OCO4)nc2c1`, the Potency was “inactive”. In the case of `COc1ccc(NC(=O)C(c2ccccc2)N2Cc3ccccc3C2=O)cc1` (stereo unspecified), the Potency is reported as “inactive”. In the case of `CCC1CN(CCNC(=O)c2cccc(C)n2)Cc2cc(OC)ccc2O1` (stereo unspecified), the activity change, negative = growth inhibition is reported as 5.22% [at 9.04 µM]. For `COc1ccc(CNC2CCCCC2)cc1`, the Potency was “inactive”. With `COc1cccc(CNC(=O)C2CCC(CNS(=O)(=O)c3cccs3)CC2)c1` (stereo unspecified) the Potency was “inactive”. For `CC(OC(=O)c1ccc2ccccc2n1)C(=O)c1ccccc1` (stereo unspecified), the Potency was “inactive”. For `O=C(O)c1ccc([N+](=O)[O-])cc1Sc1ccsc1`, the Potency was “inactive”.
